Screens: PubChem BioAssay, National Center for Advancing Translational Sciences (NCATS)
AID923 – qHTS Assay for Allosteric/Competitive Inhibitors of Caspase-1: Spectroscopic Profiling in AFC Spectral Region | 75,000 tested, 1.1% active | Potency, µM (doses to about 57.5 µM), for inactives: at the top dose fluorescence increase, usual class: activators | compound fluorescence, AFC spectral region (405/520 nm); note: potency is the fitted concentration of half-maximal effect; 0% is about no effect
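Compound autofluorescence profiled at 405 nm ex/520 nm em during kinetic caspase 1 run (50 nM enzyme, 5 uM Ac-WEHD-AFC, HEPES pH 7.5, 10 mM DTT). Titration up to 57 uM; baseline from regression intercept, normalized to AFC standard curve.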
CRE-bla Fsk – modulators of forskolin-stimulated CRE signaling in CHO cells. CHO CRE-bla reporter (cAMP response element driving beta-lactamase), forskolin EC10, beta-lactamase ratio. Potency, µM (highest dose often 38.2 µM), without a hit: at the highest dose activity change, negative = inhibition, hits mostly activators. AID 662. 71,000 tested, 2.5% active; active = well fitted activation curve with a large enough effect in the signal ratio, with a control signal flat, not every such curve was filed as active; inconclusive = small, poorly fitted or top-dose-only effect, or effect the other way, or a change in a side signal; the % refers to the signal ratio; note: potency is the fitted concentration of half-maximal effect; % of control where 0% means no effect
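CHO CRE-bla cells, overnight plating in Opti-MEM with 0.5% dialyzed FBS; cpd titration + EC10 NKH 477, 3 h 37 °C; CCF4 2 h RT; ex 405/em 460 vs 530 ratio → %Activity, AC50.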
A350 autofl – compounds fluorescent in Alexa 350 spectral region. Compound autofluorescence, 340/450 nm, Alexa 350 dye-equivalents; hits give high values. max dye-equivalent concentration, M. 59,000 tested, 11% active. AID 590; in the data active = max dye-equivalent concentration above about 10 nM; inconclusive = mostly about 1.1 nM to 9.6 nM
HSD17B inh – HSD17B dehydrogenase inhibition. 75,000 tested, 7.6% active. Q99714. recombinant HSD17B10, NADH fluorescence kinetic. Potency, µM (highest dose often 57.1 µM), for inactives: at the highest dose activity change, negative = inhibition, hits mostly inhibitors. AID 893;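 note: the protocol describes HADH2 (HSD17B10) and not the HSD17B4 of the title; potency is the fitted concentration of half-maximal effect; % is set by controls: 0 for no effect and ±100 for the full control effect; nearly all actives have a fitted effect of over 70% in size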
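Enzyme plus compound, 15 min room temperature; substrate mix added (NAD+ 1 mM, beta-hydroxybutyryl-CoA 90 uM final); plates read kinetically for NADH fluorescence. HADH2 was His-tagged, E. coli-derived, 20 nM.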
4-MU autofl – compounds fluorescent in 4-MU spectral region | max dye-equivalent concentration, M | 59,000 tested, 11% active | compound autofluorescence, 340/450 nm, 4-MU equivalents; hits give high values; in the data active = max dye-equivalent concentration above about 10 nM; inconclusive = mostly about 1.1 nM to 9.6 nM
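Compounds in 100 mM Tris, pH 8.0, sat 15 min at room temperature before fluorescence was read at 340 nm excitation/450 nm emission; a per-plate six-point 4-MU standard curve converted signals to dye-equivalent concentration at each compound concentration.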
HADH2 inhib – HADH2 (human) dehydrogenase inhibition; Q99714; Potency, µM (titrated, usually from 57.1 µM), without a hit: at the top dose activity change, negative = inhibition, hits mostly inhibitors; recombinant HADH2, NADH fluorescence, beta-hydroxybutyryl-CoA; 73,000 tested, 3.4% active; note: potency is the fitted concentration of half-maximal effect; % is set by controls: 0 for no effect and ±100 for the full control effect; nearly all actives have a fitted effect of over 60% in size
Target sequence (Q99714 whole entry, looked up, one chain of several): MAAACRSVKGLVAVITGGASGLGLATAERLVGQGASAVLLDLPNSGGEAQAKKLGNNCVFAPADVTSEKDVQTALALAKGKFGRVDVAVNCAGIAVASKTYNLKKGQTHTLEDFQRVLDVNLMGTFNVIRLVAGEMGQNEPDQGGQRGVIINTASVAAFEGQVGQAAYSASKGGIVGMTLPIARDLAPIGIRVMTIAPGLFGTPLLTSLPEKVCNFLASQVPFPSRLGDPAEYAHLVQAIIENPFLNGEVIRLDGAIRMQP
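His-tagged recombinant enzyme from E. coli, 20 nM, preincubated 15 min RT with compound; reaction started with 1 mM NAD+ and 90 uM beta-hydroxybutyryl-CoA in 100 mM Tris-HCl pH 9.0. NADH fluorescence (ex 360/em 450) read over 4 min; last-minus-first difference.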
The depositor's hits bear a star; i = inactive; u = inconclusive; x = no result given; ! = not confirmed by another sample; [ ] = dose if it differs, or a comment. Only some compounds are listed: those with a hit (about 14% of all), similar ones and a draw of the others. Unless noted, calls come from the whole dose curve; as a rule, active = well fitted curve in the direction sought with a large enough effect; inconclusive = small, poorly fitted or top-dose-only effect, or another doubt; inactive = no such curve, though single readings can be large; an effect the other way counts as inactive or inconclusive.

SMILES	AID923	CRE-bla Fsk	A350 autofl	HSD17B inh	4-MU autofl	HADH2 inhib
Oc1c(Br)c(Br)c(Br)c(Br)c1Br	-2.3%	u	x	10µM*	x	31.6µM*
CC(=O)O[C@H]1CC[C@H]2[C@@H]3CCC4=C[C@@H](C5SCCS5)[C@H](OC(C)=O)C[C@]4(C)[C@H]3CC[C@@]12C	-1.8%[11.5 µM]	9.8%[7.6 µM]	i	6.3%[11.4 µM]	i	19.2%[11.4 µM]
NNc1c(C(N)=O)c2c(N)ncnc2n1[C@@H]1O[C@H](CO)[C@@H](O)[C@@H]1O	x	u	i	x	i	-18.0%[11.4 µM]
C[C@@]12CC[C@H]3[C@@H](CCC4=CC(=O)CC[C@]43C)[C@H]1CC[C@H]2C(=O)CO	-3.1%[25.7 µM]	6.6%[17.1 µM]	i	12.6µM*	i	-0.3%[25.6 µM]
COc1cc2cc(c1Cl)N(C)C(=O)C[C@H](OC(=O)C(C)C)[C@]1(C)O[C@@H]1[C@@H](C)[C@H]1C[C@](O)(NC(=O)O1)[C@@H](OC)/C=C\C=C(\C)C2	0.3%[11.5 µM]	0.0158µM*	i	0.4%[11.4 µM]	i	11.7%[11.4 µM]
O=S(=O)(Nc1ccc(-c2nc3ccccc3o2)cc1)c1ccccc1	2.3%	5.7%	1.54e-08M*	31.6µM*	1.58e-08M*	u
CC(=O)C1=C(O)C2C3c4c[nH]c5cccc(c45)CC3C(C)(C)N2C1=O (centres undefined)	1.7%	x	x	4.0%	x	x
CCN(CC)c1ccc(N=Cc2c(O)n(-c3cc(OC)ccc3OC)c(=O)[nH]c2=O)cc1	x	x	i	x	i	x
Cc1cc(OCc2nn[nH]n2)c2c3c(c(=O)oc2c1)CCC3	-0.4%	12.3%	5.73e-08M*	31.6µM*	4.65e-08M*	10µM*
C=C(Cl)Cl	4.5%	-5.7%	x	3.3%	x	2.2%
[CH3][Hg][Cl]	-6.1%	u	x	0.631µM*	x	u
COc1cc2c(cc1OC)[C@@]13CCN4CC5=CCO[C@H](CC(=O)O)[C@@H]([C@H]1N2)[C@H]5C[C@H]43	-0.2%[11.5 µM]	u	i	3.0%[11.4 µM]	i	1.4%[11.4 µM]
C=C1[C@@H]2C[C@@]3([C@H]1O)[C@H]1C[C@@H]4[C@@]5(C)CC[C@H](O)[C@]4([C@H]1N(CC)C5)[C@H]3C[C@H]2O	0.0%[25.7 µM]	-3.8%[17.1 µM]	8.3e-08M*	-0.4%[25.6 µM]	9.71e-08M*	-2.0%[25.6 µM]
Oc1ccc(Cl)cc1Cl	-0.7%	-3.7%	x	-2.1%	x	u
CCN(CC)c1ccc(N=Cc2c(O)n(-c3ccccc3C)c(=O)[nH]c2=O)cc1	x	x	1.73e-06M*	x	1.56e-06M*	x
CCOc1ccccc1-n1c(O)c(C=Nc2ccc(N(CC)CC)cc2)c(=O)[nH]c1=O	x	x	i	x	i	x
O=C1CCc2c(ccc3ccccc23)O1	3.0%	-5.1%	x	25.1µM*	x	39.8µM*
CN=C=S	0.6%	-7.1%	x	-4.5%	x	-23.1%
COc1ccc(C(=O)N2CCCC2=O)cc1	-1.3%	6.3%	2.51e-08M*!	1.6%	2.23e-08M*!	-1.0%
COc1ccc2c(c1O)-c1cccc3c1[C@H](C2)N(C)CC3	-1.2%	2.4%	1.14e-08M*	25.1µM*	1.19e-08M*	20µM*
COC(=O)/C(C)=C\CC12OC(C)(C)C3CC(C=C4C(=O)c5c(OC)c6c(c(CC=C(C)C)c5OC431)OC(C)(CCC=C(C)C)C=C6)C2=O (centres undefined)	-1.8%	x	x	-18.7%	x	x
C#CCN[C@@H](C)Cc1ccccc1	-2.5%	-2.3%	i	-4.9%	i	10.8%
N#CC(Cl)Cl	-0.2%	-5.2%	x	-0.9%	x	-5.2%
CCN1C[C@@]2(COC(=O)c3ccccc3N3C(=O)C[C@H](C)C3=O)CC[C@H](OC)[C@@]34[C@@H]5CC6[C@@H](OC)C[C@@](O)([C@H]5[C@H]6OC)C(O)([C@@H]13)[C@@H](OC)[C@H]24	x	-1.3%	i	x	i	6.5%
